# Data taken from article PMC7862700, “An all-to-all approach to the identification of sequence-specific readers for epigenetic DNA modifications on cytosine”.
# What was measured:
# Experiment in all cases: DAPPL (digital affinity profiling via proximity ligation, sequencing); 10 mM Tris-HCl pH 7.5, 50 mM NaCl, 1 mM DTT, 4% glycerol, room temperature, 30 min; GST-TFs on glutathione beads, 16-mer random dsDNA library, 0.1% formaldehyde crosslink after washing; high values mean tight binding
# [1] = molecular target: T1, FLI1 (Homo sapiens, UniProt Q01543 1-452); conditions: protein: recombinant; tags: N-terminal GST; dsDNA, one strand shown
# T1 sequence: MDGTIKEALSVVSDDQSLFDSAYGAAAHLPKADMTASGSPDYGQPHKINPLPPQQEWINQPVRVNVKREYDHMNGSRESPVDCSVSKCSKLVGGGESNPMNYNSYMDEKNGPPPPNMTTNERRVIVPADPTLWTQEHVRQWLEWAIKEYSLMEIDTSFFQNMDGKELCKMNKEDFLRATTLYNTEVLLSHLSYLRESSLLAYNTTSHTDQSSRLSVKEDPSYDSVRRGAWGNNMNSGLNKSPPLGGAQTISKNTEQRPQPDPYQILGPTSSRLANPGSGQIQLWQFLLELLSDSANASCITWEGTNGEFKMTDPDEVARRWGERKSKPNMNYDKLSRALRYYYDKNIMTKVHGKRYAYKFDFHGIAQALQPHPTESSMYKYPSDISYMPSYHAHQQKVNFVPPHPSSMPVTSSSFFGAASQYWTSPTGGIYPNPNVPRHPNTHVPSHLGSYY
# In short: (§1)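 After expression in yeast as GST fusions, human transcription factors were bound to glutathione beads, DNA-barcoded and mixed with a tag-only sample. The pools were incubated with 200 nmole of a 16-mer random double-stranded DNA library in Tris/NaCl/DTT/glycerol buffer (30 min, room temperature), washed and crosslinked with 0.1% formaldehyde. Proximity ligation with BsaI/T4 ligase ran for 1 h at 37 °C, before PCR amplification and sequencing on an Illumina NextSeq500. Binding signal is a hexamer's read frequency for a factor divided by its frequency for the tag-only sample.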
# [2] = molecular target: T2, ELK1 (Homo sapiens, UniProt P19419 1-428); conditions: protein: recombinant; tags: N-terminal GST; dsDNA, one strand shown
# T2 sequence: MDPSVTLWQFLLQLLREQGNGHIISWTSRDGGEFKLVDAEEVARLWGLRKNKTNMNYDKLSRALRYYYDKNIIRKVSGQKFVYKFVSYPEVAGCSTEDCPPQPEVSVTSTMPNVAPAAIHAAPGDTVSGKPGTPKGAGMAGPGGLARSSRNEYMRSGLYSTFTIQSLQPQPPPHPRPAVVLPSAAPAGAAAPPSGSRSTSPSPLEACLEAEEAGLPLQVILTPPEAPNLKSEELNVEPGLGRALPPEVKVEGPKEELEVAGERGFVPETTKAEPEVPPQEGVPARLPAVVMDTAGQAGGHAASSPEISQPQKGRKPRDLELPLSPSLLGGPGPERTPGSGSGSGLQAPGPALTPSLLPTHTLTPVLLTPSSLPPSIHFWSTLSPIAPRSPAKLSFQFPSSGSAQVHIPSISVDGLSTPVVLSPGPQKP
# In short: as §1
# [3] = molecular target: T3, GABPA (Homo sapiens, UniProt Q06546 1-454); conditions: protein: recombinant; tags: N-terminal GST; dsDNA, one strand shown
# T3 sequence: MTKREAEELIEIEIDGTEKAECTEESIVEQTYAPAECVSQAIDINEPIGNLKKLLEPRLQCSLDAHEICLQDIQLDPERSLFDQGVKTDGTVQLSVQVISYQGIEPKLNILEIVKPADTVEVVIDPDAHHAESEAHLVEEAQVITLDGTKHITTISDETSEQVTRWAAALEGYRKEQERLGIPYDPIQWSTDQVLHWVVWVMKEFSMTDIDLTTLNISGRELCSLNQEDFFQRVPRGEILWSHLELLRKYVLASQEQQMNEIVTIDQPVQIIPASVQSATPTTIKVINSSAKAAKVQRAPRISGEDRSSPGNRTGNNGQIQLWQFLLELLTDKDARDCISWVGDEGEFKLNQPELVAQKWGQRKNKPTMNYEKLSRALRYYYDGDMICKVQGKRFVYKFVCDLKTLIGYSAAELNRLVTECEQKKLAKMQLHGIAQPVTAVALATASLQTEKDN
# In short: as §1
# [4] = molecular target: T4, ERG (Homo sapiens, UniProt P11308 1-479); conditions: protein: recombinant; tags: N-terminal GST; dsDNA, one strand shown
# T4 sequence: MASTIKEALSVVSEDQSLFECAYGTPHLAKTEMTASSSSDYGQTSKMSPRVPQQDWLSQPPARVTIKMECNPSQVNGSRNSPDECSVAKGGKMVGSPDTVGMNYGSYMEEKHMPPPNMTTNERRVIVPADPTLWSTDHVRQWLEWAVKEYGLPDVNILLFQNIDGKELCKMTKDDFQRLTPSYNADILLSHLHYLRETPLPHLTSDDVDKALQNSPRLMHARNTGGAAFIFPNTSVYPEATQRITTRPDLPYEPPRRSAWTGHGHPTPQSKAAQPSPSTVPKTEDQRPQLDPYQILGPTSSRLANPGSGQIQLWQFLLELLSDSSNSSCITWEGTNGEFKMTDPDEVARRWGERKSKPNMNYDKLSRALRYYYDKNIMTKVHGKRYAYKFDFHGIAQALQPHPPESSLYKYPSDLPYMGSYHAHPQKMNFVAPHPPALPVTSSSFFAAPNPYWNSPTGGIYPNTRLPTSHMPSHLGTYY
# In short: as §1
# [5] = molecular target: ELF1 (Homo sapiens, UniProt P32519 1-619); conditions: protein: recombinant; tags: N-terminal GST; dsDNA, one strand shown
# In short: as §1
# [6] = molecular target: T5, EHF (Homo sapiens, UniProt Q9NZC4 1-300); conditions: protein: recombinant; tags: N-terminal GST; dsDNA, one strand shown
# T5 sequence: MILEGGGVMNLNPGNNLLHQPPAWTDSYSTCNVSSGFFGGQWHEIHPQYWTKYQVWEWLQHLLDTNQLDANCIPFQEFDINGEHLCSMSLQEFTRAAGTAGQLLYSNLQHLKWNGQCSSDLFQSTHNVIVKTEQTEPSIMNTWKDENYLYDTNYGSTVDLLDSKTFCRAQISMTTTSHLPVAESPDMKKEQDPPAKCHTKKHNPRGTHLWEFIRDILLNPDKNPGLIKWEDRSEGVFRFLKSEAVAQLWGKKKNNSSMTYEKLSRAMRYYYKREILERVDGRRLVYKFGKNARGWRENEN
# In short: as §1
# [7] = molecular target: SPI1 (Homo sapiens, UniProt P17947 1-270); conditions: protein: recombinant; tags: N-terminal GST; dsDNA, one strand shown
# In short: as §1
# [8] = molecular target: SPIB (Homo sapiens, UniProt Q01892 1-262); conditions: protein: recombinant; tags: N-terminal GST; dsDNA, one strand shown
# In short: as §1
# [9] = molecular target: T6, ELK3 (Homo sapiens, UniProt P41970 1-407); conditions: protein: recombinant; tags: N-terminal GST; dsDNA, one strand shown
# T6 sequence: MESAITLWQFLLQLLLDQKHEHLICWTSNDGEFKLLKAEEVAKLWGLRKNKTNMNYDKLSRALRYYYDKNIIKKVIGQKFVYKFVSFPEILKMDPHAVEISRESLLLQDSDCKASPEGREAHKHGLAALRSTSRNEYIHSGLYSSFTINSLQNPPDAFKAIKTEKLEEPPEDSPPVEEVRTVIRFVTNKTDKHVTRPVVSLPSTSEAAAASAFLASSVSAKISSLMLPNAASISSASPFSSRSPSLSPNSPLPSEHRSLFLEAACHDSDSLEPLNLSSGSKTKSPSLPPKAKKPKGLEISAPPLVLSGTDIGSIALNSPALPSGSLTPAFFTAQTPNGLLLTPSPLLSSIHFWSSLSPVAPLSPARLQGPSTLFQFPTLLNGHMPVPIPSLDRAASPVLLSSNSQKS
# In short: as §1
# [10] = molecular target: T7, FEV (Homo sapiens, UniProt Q99581 1-238); conditions: protein: recombinant; tags: N-terminal GST; dsDNA, one strand shown
# T7 sequence: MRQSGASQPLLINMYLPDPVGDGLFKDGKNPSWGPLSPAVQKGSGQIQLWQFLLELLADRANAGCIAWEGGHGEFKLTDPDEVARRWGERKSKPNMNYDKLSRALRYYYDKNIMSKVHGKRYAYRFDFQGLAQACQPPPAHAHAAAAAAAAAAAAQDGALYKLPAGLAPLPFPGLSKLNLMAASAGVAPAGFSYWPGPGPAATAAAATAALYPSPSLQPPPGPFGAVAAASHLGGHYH
# In short: as §1
# [11] = molecular target: ETV5 (Homo sapiens, UniProt P41161 1-510); conditions: protein: recombinant; tags: N-terminal GST; dsDNA, one strand shown
# In short: as §1
# [12] = molecular target: HSF1 (Homo sapiens, UniProt Q00613 1-529); conditions: protein: recombinant; tags: N-terminal GST; chain copies: 3; dsDNA, one strand shown
# In short: as §1
# [13] = molecular target: T8, SPIC (Homo sapiens, UniProt Q8N5J4 1-248); conditions: protein: recombinant; tags: N-terminal GST; dsDNA, one strand shown
# T8 sequence: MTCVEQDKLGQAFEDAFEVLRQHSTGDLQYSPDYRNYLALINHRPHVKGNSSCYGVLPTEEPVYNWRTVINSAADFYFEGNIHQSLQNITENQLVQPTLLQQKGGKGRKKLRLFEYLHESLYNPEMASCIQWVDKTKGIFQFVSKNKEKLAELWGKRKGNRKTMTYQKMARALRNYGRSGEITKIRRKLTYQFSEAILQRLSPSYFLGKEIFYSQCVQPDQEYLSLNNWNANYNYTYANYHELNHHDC
# In short: as §1
# [14] = molecular target: ELF4 (Homo sapiens, UniProt Q99607 1-663); conditions: protein: recombinant; tags: N-terminal GST; dsDNA, one strand shown
# In short: as §1
# [15] = molecular target: T9, ELK4 (Homo sapiens, UniProt P28324-2 1-405); conditions: protein: recombinant; tags: N-terminal GST; dsDNA, one strand shown
# T9 sequence: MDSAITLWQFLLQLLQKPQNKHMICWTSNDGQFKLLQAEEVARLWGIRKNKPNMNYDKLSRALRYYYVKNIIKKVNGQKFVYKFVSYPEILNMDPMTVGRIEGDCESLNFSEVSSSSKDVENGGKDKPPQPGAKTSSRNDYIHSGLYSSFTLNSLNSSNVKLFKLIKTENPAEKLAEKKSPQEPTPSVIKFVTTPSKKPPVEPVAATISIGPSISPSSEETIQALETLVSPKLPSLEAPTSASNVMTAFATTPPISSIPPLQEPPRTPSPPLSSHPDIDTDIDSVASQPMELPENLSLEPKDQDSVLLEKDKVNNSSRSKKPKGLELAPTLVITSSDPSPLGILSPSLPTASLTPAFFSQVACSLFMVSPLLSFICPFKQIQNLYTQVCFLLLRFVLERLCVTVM
# In short: as §1
# [16] = molecular target: T10, ETV2 (Homo sapiens, UniProt O00321 1-342); conditions: protein: recombinant; tags: N-terminal GST; dsDNA, one strand shown
# T10 sequence: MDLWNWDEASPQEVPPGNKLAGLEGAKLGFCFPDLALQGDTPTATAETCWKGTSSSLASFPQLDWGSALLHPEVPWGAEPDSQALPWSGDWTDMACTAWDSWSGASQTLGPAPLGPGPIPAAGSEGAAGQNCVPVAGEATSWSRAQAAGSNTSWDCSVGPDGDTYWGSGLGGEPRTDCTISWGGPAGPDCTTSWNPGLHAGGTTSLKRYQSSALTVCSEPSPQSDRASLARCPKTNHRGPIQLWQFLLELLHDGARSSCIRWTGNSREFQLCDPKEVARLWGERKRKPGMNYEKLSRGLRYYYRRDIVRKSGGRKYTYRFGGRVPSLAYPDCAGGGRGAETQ
# In short: as §1
# [17] = molecular target: T11, ELF3 (Homo sapiens, UniProt P78545 1-371); conditions: protein: recombinant; tags: N-terminal GST; dsDNA, one strand shown
# T11 sequence: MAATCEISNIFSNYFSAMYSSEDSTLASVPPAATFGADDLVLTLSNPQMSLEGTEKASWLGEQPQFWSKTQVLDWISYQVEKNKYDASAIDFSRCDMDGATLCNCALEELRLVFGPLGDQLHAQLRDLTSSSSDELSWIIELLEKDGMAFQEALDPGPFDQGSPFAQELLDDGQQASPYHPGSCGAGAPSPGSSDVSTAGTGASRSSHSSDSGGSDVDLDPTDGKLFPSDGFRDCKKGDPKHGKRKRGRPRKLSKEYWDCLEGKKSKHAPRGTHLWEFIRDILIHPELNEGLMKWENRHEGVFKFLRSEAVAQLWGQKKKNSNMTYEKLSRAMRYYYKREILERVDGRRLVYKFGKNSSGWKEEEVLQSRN
# In short: as §1
# [18] = molecular target: CRX (Homo sapiens, UniProt O43186 1-299); conditions: protein: recombinant; tags: N-terminal GST; dsDNA, one strand shown
# In short: as §1
# [19] = molecular target: ETV1 (Homo sapiens, UniProt P50549 1-477); conditions: protein: recombinant; tags: N-terminal GST; dsDNA, one strand shown
# In short: as §1
# Sequence of SPIB (Q01892 whole entry): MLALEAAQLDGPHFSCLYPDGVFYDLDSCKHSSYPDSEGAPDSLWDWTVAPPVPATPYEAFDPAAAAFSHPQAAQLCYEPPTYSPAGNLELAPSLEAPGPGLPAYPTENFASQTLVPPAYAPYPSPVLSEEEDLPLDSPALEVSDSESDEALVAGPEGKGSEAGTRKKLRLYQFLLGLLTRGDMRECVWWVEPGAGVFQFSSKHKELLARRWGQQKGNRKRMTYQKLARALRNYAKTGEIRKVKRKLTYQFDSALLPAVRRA
# Sequence of CRX (O43186 whole entry): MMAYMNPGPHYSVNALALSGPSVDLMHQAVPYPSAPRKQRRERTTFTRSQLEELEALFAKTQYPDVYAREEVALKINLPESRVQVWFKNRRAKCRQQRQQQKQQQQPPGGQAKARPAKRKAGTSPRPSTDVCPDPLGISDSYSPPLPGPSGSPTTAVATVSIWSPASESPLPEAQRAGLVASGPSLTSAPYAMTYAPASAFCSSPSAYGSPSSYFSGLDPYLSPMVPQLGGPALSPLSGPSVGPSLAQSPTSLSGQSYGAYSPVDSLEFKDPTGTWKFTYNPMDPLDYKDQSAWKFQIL
# Sequence of ETV1 (P50549 whole entry): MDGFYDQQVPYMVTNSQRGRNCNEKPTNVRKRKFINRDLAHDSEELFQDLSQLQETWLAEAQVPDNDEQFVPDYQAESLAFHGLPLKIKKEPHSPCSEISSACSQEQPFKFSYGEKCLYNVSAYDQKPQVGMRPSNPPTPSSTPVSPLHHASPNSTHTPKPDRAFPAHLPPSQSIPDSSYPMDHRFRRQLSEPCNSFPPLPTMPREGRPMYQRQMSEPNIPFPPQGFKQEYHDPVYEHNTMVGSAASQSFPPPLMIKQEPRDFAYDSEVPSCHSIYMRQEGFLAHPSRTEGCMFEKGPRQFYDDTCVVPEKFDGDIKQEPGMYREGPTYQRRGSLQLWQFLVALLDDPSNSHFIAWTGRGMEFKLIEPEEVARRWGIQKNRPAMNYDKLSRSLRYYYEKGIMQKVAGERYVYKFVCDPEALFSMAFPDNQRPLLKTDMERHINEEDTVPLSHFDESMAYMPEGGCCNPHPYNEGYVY
# Sequence of ELF1 (P32519 whole entry): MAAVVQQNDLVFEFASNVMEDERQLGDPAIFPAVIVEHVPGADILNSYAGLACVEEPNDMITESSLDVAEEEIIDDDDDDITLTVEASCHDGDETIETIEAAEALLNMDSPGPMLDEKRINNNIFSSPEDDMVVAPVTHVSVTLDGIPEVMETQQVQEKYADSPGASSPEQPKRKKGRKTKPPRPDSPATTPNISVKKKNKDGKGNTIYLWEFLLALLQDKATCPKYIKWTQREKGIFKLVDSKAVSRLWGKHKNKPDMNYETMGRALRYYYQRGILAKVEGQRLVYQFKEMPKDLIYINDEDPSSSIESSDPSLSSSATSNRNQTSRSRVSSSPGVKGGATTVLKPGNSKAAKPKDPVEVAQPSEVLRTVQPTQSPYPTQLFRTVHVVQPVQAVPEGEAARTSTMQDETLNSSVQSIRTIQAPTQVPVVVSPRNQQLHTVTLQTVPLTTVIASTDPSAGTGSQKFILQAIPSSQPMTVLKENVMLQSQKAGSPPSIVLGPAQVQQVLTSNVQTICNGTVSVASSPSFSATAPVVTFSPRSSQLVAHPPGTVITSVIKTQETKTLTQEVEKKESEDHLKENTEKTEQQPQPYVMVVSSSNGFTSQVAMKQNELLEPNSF
# Sequence of ELF4 (Q99607 whole entry): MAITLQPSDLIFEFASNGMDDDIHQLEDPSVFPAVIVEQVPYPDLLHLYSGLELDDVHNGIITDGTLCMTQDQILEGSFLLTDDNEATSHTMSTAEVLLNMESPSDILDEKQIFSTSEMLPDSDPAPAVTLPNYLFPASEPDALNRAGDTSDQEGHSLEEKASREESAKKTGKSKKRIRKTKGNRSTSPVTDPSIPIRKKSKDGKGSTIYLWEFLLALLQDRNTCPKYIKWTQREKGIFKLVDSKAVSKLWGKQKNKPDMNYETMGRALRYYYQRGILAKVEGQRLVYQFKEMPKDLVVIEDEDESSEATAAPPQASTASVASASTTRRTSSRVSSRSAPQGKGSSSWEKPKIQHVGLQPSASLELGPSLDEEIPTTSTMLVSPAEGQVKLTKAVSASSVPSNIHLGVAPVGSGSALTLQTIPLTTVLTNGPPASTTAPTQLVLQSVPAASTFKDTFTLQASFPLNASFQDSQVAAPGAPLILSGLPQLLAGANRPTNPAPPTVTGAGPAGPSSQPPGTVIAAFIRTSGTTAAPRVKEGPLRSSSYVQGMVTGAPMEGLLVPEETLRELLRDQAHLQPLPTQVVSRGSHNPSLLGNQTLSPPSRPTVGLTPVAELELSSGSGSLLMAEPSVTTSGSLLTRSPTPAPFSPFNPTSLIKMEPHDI
# Sequence of ETV5 (P41161 whole entry): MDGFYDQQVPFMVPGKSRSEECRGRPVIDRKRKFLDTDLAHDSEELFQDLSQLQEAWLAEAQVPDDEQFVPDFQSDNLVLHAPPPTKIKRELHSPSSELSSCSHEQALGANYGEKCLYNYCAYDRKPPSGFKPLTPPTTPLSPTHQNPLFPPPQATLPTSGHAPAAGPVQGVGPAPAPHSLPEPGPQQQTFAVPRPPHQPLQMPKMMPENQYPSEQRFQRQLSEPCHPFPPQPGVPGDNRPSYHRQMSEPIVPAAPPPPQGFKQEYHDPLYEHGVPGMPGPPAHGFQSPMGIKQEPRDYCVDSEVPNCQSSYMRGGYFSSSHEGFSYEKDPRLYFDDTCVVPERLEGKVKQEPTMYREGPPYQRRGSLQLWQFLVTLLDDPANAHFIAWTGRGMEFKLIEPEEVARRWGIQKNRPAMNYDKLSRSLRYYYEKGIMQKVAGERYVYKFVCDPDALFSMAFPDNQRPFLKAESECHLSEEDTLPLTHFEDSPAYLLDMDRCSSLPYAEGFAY
# Sequence of HSF1 (Q00613 whole entry): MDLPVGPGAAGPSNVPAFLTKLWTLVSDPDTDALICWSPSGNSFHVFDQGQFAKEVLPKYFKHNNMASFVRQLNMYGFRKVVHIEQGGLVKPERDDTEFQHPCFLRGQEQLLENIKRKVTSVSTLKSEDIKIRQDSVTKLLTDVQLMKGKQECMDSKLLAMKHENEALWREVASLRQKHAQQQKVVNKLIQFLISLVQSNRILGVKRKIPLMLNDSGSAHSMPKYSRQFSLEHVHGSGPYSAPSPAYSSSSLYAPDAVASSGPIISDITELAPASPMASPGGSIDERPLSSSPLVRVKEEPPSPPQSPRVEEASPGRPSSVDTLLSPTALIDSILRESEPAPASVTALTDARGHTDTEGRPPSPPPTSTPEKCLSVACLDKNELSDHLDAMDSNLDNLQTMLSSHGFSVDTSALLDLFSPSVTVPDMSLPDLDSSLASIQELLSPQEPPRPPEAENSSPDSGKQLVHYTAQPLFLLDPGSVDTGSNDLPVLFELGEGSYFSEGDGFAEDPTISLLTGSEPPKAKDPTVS
sequence,measurement,setting,value
TTCCGA,binding signal,[1],"1.64 fold enrichment (6-mer frequency, TF over GST control)"
same,binding signal,[2],"1.62 fold enrichment (6-mer frequency, TF over GST control)"
same,binding signal,[3],"1.43 fold enrichment (6-mer frequency, TF over GST control)"
same,binding signal,[4],"1.66 fold enrichment (6-mer frequency, TF over GST control)"
same,binding signal,[5],"1.44 fold enrichment (6-mer frequency, TF over GST control)"
same,binding signal,[6],"1.71 fold enrichment (6-mer frequency, TF over GST control)"
same,binding signal,[7],"1.62 fold enrichment (6-mer frequency, TF over GST control)"
same,binding signal,[8],"1.44 fold enrichment (6-mer frequency, TF over GST control)"
same,binding signal,[9],"1.68 fold enrichment (6-mer frequency, TF over GST control)"
same,binding signal,[10],"1.81 fold enrichment (6-mer frequency, TF over GST control)"
same,binding signal,[11],"1.57 fold enrichment (6-mer frequency, TF over GST control)"
same,binding signal,[12],"1.35 fold enrichment (6-mer frequency, TF over GST control)"
same,binding signal,[13],"1.61 fold enrichment (6-mer frequency, TF over GST control)"
same,binding signal,[14],"1.44 fold enrichment (6-mer frequency, TF over GST control)"
same,binding signal,[15],"1.46 fold enrichment (6-mer frequency, TF over GST control)"
same,binding signal,[16],"1.7 fold enrichment (6-mer frequency, TF over GST control)"
same,binding signal,[17],"1.5 fold enrichment (6-mer frequency, TF over GST control)"
same,binding signal,[18],"1.19 fold enrichment (6-mer frequency, TF over GST control)"
same,binding signal,[19],"1.63 fold enrichment (6-mer frequency, TF over GST control)"
